Source: PubChem BioAssay (National Center for Advancing Translational Sciences (NCATS))
HPGD block: qHTS Assay for Inhibitors of HPGD (15-Hydroxyprostaglandin Dehydrogenase) | AID 894, 2007 | purified HPGD, NADH fluorescence kinetic, PGE2 substrate | 150,000 compounds, 4.3% hits | Potency, µM, inactives show at the top dose activity change, negative = inhibition, usual class: inhibitors | 15-hydroxyprostaglandin dehydrogenase [NAD(+)] (Homo sapiens), P15428; also: potency is read from the fitted curve at half-maximal effect; % is scaled to controls: 0 for no effect and ±100 for the full control effect
Target sequence (P15428 whole entry, looked up): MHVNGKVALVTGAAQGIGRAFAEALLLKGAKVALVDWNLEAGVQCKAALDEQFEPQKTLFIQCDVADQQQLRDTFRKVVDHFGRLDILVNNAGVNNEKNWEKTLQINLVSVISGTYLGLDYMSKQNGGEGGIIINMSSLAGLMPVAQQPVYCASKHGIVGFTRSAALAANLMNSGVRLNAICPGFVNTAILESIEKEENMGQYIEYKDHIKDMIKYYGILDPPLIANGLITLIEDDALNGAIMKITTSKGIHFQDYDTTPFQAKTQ
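20 nM HPGD preincubated 15 min at room temperature with compound in 50 mM Tris-HCl pH 8, 0.01% Tween 20. Started with 1 mM NAD+ and 30 uM prostaglandin E2; NADH fluorescence (360/450 nm) read 5 times over 30-s intervals, last minus first.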
RGS12 GoLoco inh: qHTS Assay for Inhibitors of RGS12 GoLoco Motif Activity (Red Fluorophore); Guanine nucleotide-binding protein G(i) subunit alpha-1 (Homo sapiens), P63096; Gai1:RGS12 GoLoco peptide FP, rhodamine, 10 min; Potency, µM (top dose mostly 61.6 µM), without a hit: at the highest dose activity, negative = inhibition, actives largely listed as inhibitors; 230,000 compounds, 0.44% hits; active = well fitted inhibition curve with a large enough effect, not every such curve was filed as active; inactive = no such curve, though single readings can be large or run the other way; also: potency is read from the fitted curve at half-maximal effect; % is scaled to controls: 0 for no effect and ±100 for the full control effect; nearly all actives have a fitted effect of over 30% in size
Target sequence (P63096 whole entry, looked up): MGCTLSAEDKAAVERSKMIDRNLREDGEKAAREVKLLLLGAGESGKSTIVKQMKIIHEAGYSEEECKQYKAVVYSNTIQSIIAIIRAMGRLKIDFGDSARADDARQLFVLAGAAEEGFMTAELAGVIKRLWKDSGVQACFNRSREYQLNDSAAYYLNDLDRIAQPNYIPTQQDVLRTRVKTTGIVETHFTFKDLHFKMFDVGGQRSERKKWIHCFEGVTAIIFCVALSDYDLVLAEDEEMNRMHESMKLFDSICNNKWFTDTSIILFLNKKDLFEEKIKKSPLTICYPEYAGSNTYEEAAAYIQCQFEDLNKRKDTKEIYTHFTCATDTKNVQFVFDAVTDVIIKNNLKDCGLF
ALDH1A1 inh: qHTS Assay for Inhibitors of Aldehyde Dehydrogenase 1 (ALDH1A1). Aldehyde dehydrogenase 1A1 (Homo sapiens), P00352. Potency, µM (series often up to 75.3 µM), inactives show top-dose activity, negative = inhibition, most hits filed as inhibitors. Purified ALDH1A1, NADH fluorescence, propionaldehyde substrate. 220,000 compounds, 7.3% hits. AID 1030, 2008;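 also: potency is read from the fitted curve at half-maximal effect; plate controls were no enzyme wells and a reference inhibitor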
HTT aggregate: qHTS Multiplex Assay to Identify Dual Action Probes in a Cell Model of Huntington: Aggregate Formation (GFP) | 220,000 compounds, 1.1% hits | AID 1688, 2009 | PC12 HttQ103-GFP aggregates, Acumen cytometry, 40 h | Potency, µM (series often up to 46.1 µM), for the others: top-dose activity change, negative = inhibition, actives largely listed as inhibitors; active = well fitted curve in the direction sought with a large enough effect; inconclusive = small, poorly fitted or top-dose-only effect, or another doubt; inactive = no such curve, though single readings can be large; an effect the other way counts as inactive or inconclusive; also: potency is read from the fitted curve at half-maximal effect; % is scaled to controls: 0 for no effect and ±100 for the full control effect; nearly all actives have a fitted effect of over 60% in size
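Aggregate formation scored by laser-scanning cytometer (488 excitation, 500–530 emission) in lysed PC12 cells expressing Q103-GFP after 100 nM tebufenozide induction; library tested in dose series, with ATPLite reagent added in the multiplex.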
HTT cytoprotect: qHTS Multiplex Assay to Identify Dual Action Probes in a Cell Model of Huntington: Cytoprotection (ATP); PC12 HTT-Q103 induced, cytoprotection, ATP luminescence, 40 h; Potency, µM (top dose mostly 56.4 µM), inactives show cytoprotection (ATP increase), most hits filed as activators; 230,000 compounds, 0.14% hits; AID 1471, 2008; active = well fitted curve in the direction sought with a large enough effect; inconclusive = small, poorly fitted or top-dose-only effect, or another doubt; inactive = no such curve, though single readings can be large; an effect the other way counts as inactive or inconclusive; also: potency is read from the fitted curve at half-maximal effect; % of control where 0% means no effect; nearly all actives have a fitted effect of over 45% in size
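Readout: ATPlite luminescence (ATP level). Model: stable PC12, inducible Htt exon1 Q103-GFP. Inducer: tebufenozide, 100 nM final. Compounds: dose series. No G418 in medium.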
PNC inhibitor: High Content Assay for Compounds that inhibit the Assembly of the Perinucleolar Compartment; PC3M PTB-GFP, PNC prevalence imaging, 16 h; hits give low values; activity change (PNC), negative = inhibition, % at 10 µM; 140,000 compounds, 3.1% hits;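 active = readout at or below -70, meaning at least 70% loss of cells showing the perinucleolar compartment, a nuclear body marking cancer cells; inconclusive = readout between -30 and a set limit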;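 also: plate controls were DMSO wells for no effect and camptothecin positive control wells for full effect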
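PC3M cells stably expressing PTB-GFP, 750–1000 cells/well, treated 16 h at 37 °C with compound (23 nl of library stock), in duplicate. After paraformaldehyde fixation and Hoechst stain, imaged at 20x; PNC prevalence scored by image analysis.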
* hit, by the source's call; ? = inconclusive; . = not tested or not shown; [ ] = dose if it differs, or a comment. Only some compounds are listed: those with a hit (about 11% of all), similar ones and a draw of the others. Unless noted, calls follow the shape of the dose curve; as a rule, active = well fitted inhibition curve with a large enough effect (not every such curve was filed as active); inconclusive = small, poorly fitted or top-dose-only effect, or another doubt; inactive = no such curve, though single readings can be large or run the other way.

SMILES | HPGD block | RGS12 GoLoco inh | ALDH1A1 inh | HTT aggregate | HTT cytoprotect | PNC inhibitor
COCc1nnc(NS(=O)(=O)c2ccc(C)cc2)s1 | 4% | 4% | 5% | 14% | 10% | -11
CCN(CC)CCNc1ncnc2c1sc1nc(N3CCCC3)c3c(c12)CC(C)(C)OC3 | . | 7% | -6% | ? | -28%[10 µM] | .
O=[N+]([O-])c1ccc(Nc2nc3ccccc3s2)cc1 | -29% | -2%[14.2 µM] | 1.4µM* | . | -2%[10 µM] | .
Cc1c(Cl)cccc1NC(=O)c1cc(-c2ccc(O)cc2)on1 | . | . | . | . | -13% | .
O=C(c1cc(-c2cccc(O)c2)on1)N1CCOCC1 | -26% | 7% | ? | -15% | -7%[10 µM] | -85*
CO[C@H]1COC(=O)C/C=C\[C@H](C)[C@@H](NS(=O)(=O)c2ccc(C)cc2)COC(=O)C/C=C\[C@@H]1C | . | . | -13%[13.5 µM] | . | ? | .
Cn1ccnc1Sc1nnnn1-c1ccccc1 | -2% | 5% | -7% | -1% | 2%[1.9 µM] | ?
c1ccc(-c2nc(N3CCN(c4ccccc4)CC3)nc(-n3ccnc3)n2)cc1 | . | . | -13% | 14µM* | -28% | 14
c1ccc(C2=Nn3c(Cn4nnc5ccccc54)nnc3SC2)cc1 | . | -2% | . | 10%[9.22 µM] | 35%[10 µM] | .
COc1ccc(C)cc1N(CC(=O)N/N=C/c1ccc2c(c1)OCO2)S(C)(=O)=O | . | 22% | -1% | 9%[9.22 µM] | 22%[10 µM] | .
Cc1ccc(C(=O)OCC(=O)Nc2ccc3c(c2)OCO3)o1 | -6% | -1% | -1% | 14% | -22%[0.074 µM] | -100*
CC(Oc1ccc(Cl)cc1Cl)c1nc(-c2ccc(NC(=O)c3cccnc3)cc2)no1 (centres undefined) | -25% | 5% | 3% | 7.9µM* | -41% | ?
O=C(Nc1ccc2oc(=O)ccc2c1)c1ccc(-c2ccc(Cl)cc2)o1 | . | . | 8.9µM* | 17% | -22%[10 µM] | 8
COc1ccc(C(=O)N/N=C2\CCc3ccccc32)cc1OC | . | 1% | 2% | -5% | -17% | .
CC(=O)N[C@@H](Cc1c[nH]c2ccccc12)C(=O)OCC(=O)NCc1ccc2c(c1)OCO2 | . | 3% | 5µM* | 20% | -3%[10 µM] | .
C=CCNc1nc(Cl)nc(Nc2ccc([N+](=O)[O-])cc2)n1 | . | -7% | 2% | 14% | -24% | .
CN(C)S(=O)(=O)c1ccc2c(c1)nc(CCC(=O)NCc1ccc(Cl)cc1)n2C | . | 10% | -9% | ? | 0.63µM* | .
Cc1cc(=O)oc2cc(OC(=O)c3cncc(Br)c3)ccc12 | . | 0% | ? | 24% | -8%[10 µM] | .
CC1CCCN(C(=O)CSc2nnc(-c3c[nH]c4ccccc34)o2)C1 (centres undefined) | 16µM* | 8% | 14µM* | -24% | -28% | ?
CC(=O)Nc1ccc(OCC(O)CN2CCN(c3ccc(Cl)cc3)CC2)cc1 (centres undefined) | -4% | -1% | 3% | 2% | 34%[10 µM] | -100*
CC(C)(C)N1C(=O)[C@H]2[C@H]3[C@H](O)[C@H](O)C/C(=N/NC(=O)OCc4ccccc4)[C@@H]3CC[C@@H]2C1=O | . | . | -8%[13.5 µM] | . | -15%[10 µM] | .
O=C(c1ccccc1)c1ccc(N2CCCC2)cc1 | 14µM* | 1% | ? | -40% | -41% | 24
O=C(/C=C/c1cccc([N+](=O)[O-])c1)NC(=S)Nc1ccccc1C(=O)O | . | 5% | ? | ? | -3% | .
CC(=O)N[C@@H](Cc1c[nH]c2ccccc12)C(=O)OCC(=O)Nc1ccc(S(=O)(=O)N(C)C)cc1 | . | 6% | 4µM* | 16% | . | .
Cc1ccc2cc(CCl)c(Cl)nc2c1 | . | -3% | . | -2%[9.22 µM] | 3%[10 µM] | .
SMILES | HPGD block | RGS12 GoLoco inh | ALDH1A1 inh | HTT aggregate | HTT cytoprotect | PNC inhibitor
O=[N+]([O-])c1ccc(O)c(/C=N/n2cnc3ccccc32)c1 | 14µM* | -4% | ? | ? | 27%[10 µM] | -18
Cn1c(N/N=C\c2cccc(O)c2)cc(=O)n(C)c1=O | -11% | 12% | 1% | -11% | 7%[10 µM] | ?
CCOC(=O)C(=CNc1cc(Cl)c(-c2ccco2)c(Cl)c1)C(=O)OCC | . | 12% | . | 28%[9.22 µM] | 5%[10 µM] | .
C=CCN1c2ccccc2[C@]23C[C@@H](C(=O)OC)N(S(=O)(=O)c4ccc(C)cc4)C2=NC(C(=O)OC)=C(C(=O)OC)[C@H]13 | -3% | -13%[14.2 µM] | -8%[13.5 µM] | . | 4%[10 µM] | .
CC1=C(C(=O)OC(C)C)C(/C=C/c2ccccc2)NC(=O)N1 (centres undefined) | -3% | 7% | -1% | -15% | -3% | -16
CCC(C)N(C)Cc1cccc(C2(O)CCN(S(=O)(=O)c3ccc(F)c(C)c3)CC2)c1 (centres undefined) | 0% | 10% | ? | -3% | . | -113*
COC/C=C/C1=CC2=CC(=O)C(C)(OC(=O)c3cnc4ccccc4n3)C(=O)C2=CN1CCc1c[nH]c2ccccc12 (centres undefined) | -4% | 6%[14.2 µM] | -3%[13.5 µM] | . | -21%[10 µM] | .
C/C(=N\Nc1ccc(F)cc1)c1ccncc1 | -25% | 0% | 20µM* | 2% | 25%[10 µM] | ?
O=S(=O)(Oc1ccccc1/C=N/n1cnnc1)c1ccccc1 | . | 12% | 22µM* | -3%[9.22 µM] | -9% | .
COc1cc2oc(=O)cc(-c3ccc(-c4ccc(N(C)C)cc4)cc3)c2c(OC)c1OC | -16% | -14% | -12% | . | -18% | .
CC(C)CCC[C@@H](C)[C@@H]1CC[C@@H]2[C@H]3CC[C@H]4C[C@@H](N)CC[C@@]4(C)[C@@H]3CC[C@]21C | -3% | 3%[14.2 µM] | 14%[13.5 µM] | . | -14%[10 µM] | .
Cc1ccc(NC(=O)c2ccc([N+](=O)[O-])cc2)cc1S(=O)(=O)N(C)C | . | 16% | ? | -1% | -55% | .
Cc1ccc(S(=O)(=O)NCc2ccncc2)c(C)c1C | . | 11% | 32µM* | -7%[9.22 µM] | -22%[10 µM] | .
COc1ccccc1C(=O)NCC(=O)n1nc(C)cc1C | -17% | -5% | 9% | -4%[9.22 µM] | 0% | ?
CCOc1cc(CNc2ccc(N3CCCC3)cc2)cc(Cl)c1OC | -13% | -2% | 32µM* | -2% | . | -113*
CCOc1ccccc1OCC(=O)NC1CCCCC1 | -14% | -5% | 7% | -2% | -3% | 12
COc1cccc(C2CC(C(F)(F)F)n3ncc(C(=O)NCC4CCCO4)c3N2)c1 (centres undefined) | 14µM* | 3% | 3% | 26% | -5% | 7
COc1cc2c(cc1OC)C(=S)NC(C)(C)C2 | -12% | 11% | 25µM* | -3% | -6% | -7
CCOC(=O)c1c(C)oc2c(CC(=O)c3ccccc3)c(Cl)c(O)c(O)c12 | 7.1µM* | -12% | -1% | 25% | . | 31
CCOC(=O)C(CCc1ccccc1)NC1CCc2ccccc2N(CC(=O)O)C1=O (centres undefined) | -8% | 4% | -3% | -22% | -60% | .
CS(=O)(=O)c1ccc(Cl)c(NC(=O)CCc2ccccc2)c1 | . | -4% | ? | 28% | . | .
COc1ccccc1Cn1cccc1C=O | . | 11% | 14µM* | -5%[9.22 µM] | -11%[10 µM] | .
